Holding throughout (format): functional
Assay [1] concerns the target Solute carrier family 2, facilitated glucose transporter member 1 (Homo sapiens) (UniProt P11166). As to the kind of experiment: ST_JUDE_LEISH: Cytotoxicity at 2uM final concentration against transgenic Leishmania Mexicana promastigotes LmGLUT1 that are glucose transport deficient and complemented with the human glucose transporter GLUT1. Activity is measured by DNA content using SYBR green in vitro.

Assay [2] deals with Hexose transporter 1 (Plasmodium falciparum) (UniProt O97467). As to the kind of experiment: ST_JUDE_LEISH: Cytotoxicity at 2uM final concentration against transgenic Leishmania Mexicana promastigotes LmPfHT that are glucose transport deficient and complemented with the Plasmodium falciparum hexose transporter. Activity is measured by DNA content using SYBR green in vitro.
Assay [3] deals with Glucose transporter (Leishmania mexicana) (UniProt O61059). As to the kind of experiment: ST_JUDE_LEISH: Cytotoxicity at 2uM final concentration against transgenic Leishmania Mexicana promastigotes LmGT2 that are glucose transport deficient and complemented with the L. Mexicana glucose transporter 2. Activity is measured by DNA content using SYBR green in vitro.

In general, inhibition refers to the change of the read-out against control, counted positive when it falls.

Chain of Solute carrier family 2, facilitated glucose transporter member 1 (Homo sapiens) (P11166 whole entry): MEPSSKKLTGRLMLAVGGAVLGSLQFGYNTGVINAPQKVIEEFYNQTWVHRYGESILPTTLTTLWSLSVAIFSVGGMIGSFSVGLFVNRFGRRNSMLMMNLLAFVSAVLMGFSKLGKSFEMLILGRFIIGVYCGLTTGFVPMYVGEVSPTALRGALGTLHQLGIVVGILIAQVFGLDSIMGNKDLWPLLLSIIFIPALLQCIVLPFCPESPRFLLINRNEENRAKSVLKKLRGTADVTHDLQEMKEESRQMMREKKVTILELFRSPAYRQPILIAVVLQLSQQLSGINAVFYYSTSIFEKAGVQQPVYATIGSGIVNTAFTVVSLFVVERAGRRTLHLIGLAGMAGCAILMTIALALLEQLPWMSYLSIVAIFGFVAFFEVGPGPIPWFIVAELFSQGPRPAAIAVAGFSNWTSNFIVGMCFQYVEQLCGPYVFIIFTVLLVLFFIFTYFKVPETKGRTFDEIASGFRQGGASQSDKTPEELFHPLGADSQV

For the compound `O=C(Nc1cccc(Cl)c1)N[C@H]1CCN(Cc2ccc(OCCCN3CCCCC3)cc2)C1`, the inhibition worked out at 9.4% in assay [1], 9.12% in assay [2] and 8.16% in assay [3].
The like results for `O=C(Nc1ccc2c(c1)OCCO2)c1cc(-c2cccnc2)nc2ccc(Cl)cc12` were, in that order, 3.75%, 1.71% and 0.65%.
The like results for `NS(=O)(=O)c1cccc(Nc2nccc(-c3cnn4ncccc34)n2)c1` were, in that order, 50.6%, 76.5% and 64.8%.
The like results for `Fc1cc(Cl)ccc1Nc1ccnc2cc(-c3ccc(CNCCN4CCOCC4)o3)ccc12` were, in that order, 1.58%, 1.07% and 0.9%.
As to `CS(=O)(=O)Nc1ccc(-c2cnc3[nH]cc(-c4ccc(C(=O)O)cc4)c3c2)cc1`, the figures for the inhibition in assay [1], in assay [2] and in assay [3] were 8.98%, 9.93% and 8.74%, respectively.
The like results for `O=C(NCc1cccc(F)c1)Nc1cccc(-c2cccc(-c3nc4ccccc4[nH]3)c2)c1` were, in that order, 7.33%, 5.52% and 7.79%.
With `COc1ccc(-c2cccc(NC(=O)c3cccc(F)c3)c2)cc1CN1CCCN(C)CC1`, the inhibition was 2.17% in assay [1], 1.16% in assay [2] and -0.49% in assay [3].
As for `COc1ccc(N(C)Cc2cnc3nc(N)nc(N)c3n2)cc1`, the inhibition in assay [1] was found to be 1.5%; in assay [2], 1.84%; in assay [3] it was 2.61%.
For the compound `Cc1nc(-c2ccc(C(F)(F)F)cn2)sc1C(=O)N1CCc2cc3nccc(N4CCN5CCC[C@H]5C4)c3cc21`, the inhibition amounted to 7.49% in assay [1], 5.35% in assay [2] and 0.8% in assay [3].
The like results for `CC(C)CC1(C(=O)OC(C)(C)C)CC(C(=O)OC(C)(C)C)C(c2cccs2)N1C(=O)c1ccc(C(C)(C)C)cc1` (stereo unspecified) were, in that order, 3.89%, 3.12% and 2.67%.
On to `CC(C)C(=O)n1ncc2c3c(N)nc(N)nc3ccc21`, for which the inhibition in assay [1] was -0.81%; in assay [2], -1.08%; in assay [3] it was -0.01%.
`Cc1ccccc1C1CCN(C2CCC(NC(=O)c3ccc(-c4ccccn4)s3)CC2)CC1` (stereo unspecified): the results for the inhibition in assay [1], in assay [2] and in assay [3] were -4.15%, -2.96% and -1.37%, respectively.
The like results for `Nc1cc(/C=C/c2ccc([N+](=O)[O-])s2)nc2ccccc12` were, in that order, 16.4%, 16.5% and 8.5%.
`CC(C)N1CCN(C(CN2CCN(CCCOc3ccc4ccccc4c3)CC2)c2ccc(F)cc2)CC1` (stereo unspecified): the inhibition in assay [1] is 1.8%; in assay [2], 1.79%; in assay [3] it was -0.76%.
The like results for `O=C(/C=C/c1ccc(Cl)c(Cl)c1)NCCCCCN1CCCN(C(=O)Nc2cc(Cl)nc(Cl)c2)CC1` were, in that order, 5.11%, 6.64% and 5.94%.
The like results for `Cc1cc(OCCCN2CCCCC2)ccc1NC(=O)COc1ccc(Cl)cc1C(=O)c1cc(C#N)cc(C(F)(F)F)c1` were, in that order, 4.63%, 3.53% and 0.43%.
The like results for `NCC1CCCN1Cc1cccc(-c2ccc(-c3nc4cc(C(F)(F)F)ccc4[nH]3)s2)c1` (stereo unspecified) were, in that order, 1.28%, 0.87% and 0.38%.
`N#CCCn1nc(-c2ccc(Cl)cc2)c2c(c1=O)CCCC2`: the inhibition in assay [1] turned out to be 0.21%; in assay [2] it was 1.16%; in assay [3] it was 1.01%.
The like results for `CCc1cn2c3c(cc(C(=O)N[C@@H](Cc4ccccc4)[C@H](O)CNC4CCCC4)cc13)N(C)S(=O)(=O)CC2` were, in that order, 8.55%, 9.26% and 5.93%.
`CN1CCN(Cc2ccc(-c3ccc4c(Nc5ccc(F)cc5Cl)ccnc4c3)o2)CC1`: the inhibition in assay [1] was 0.53%; in assay [2] it was 0.83%; in assay [3] it was 1.39%.
`NC1CCCN(Cc2cccc(-c3ccc(-c4nc5cc(C(F)(F)F)ccc5[nH]4)cc3)c2)C1` (stereo unspecified): the inhibition in assay [1] is 2.3%; in assay [2], 0.39%; in assay [3] it was 2.55%.
As for `c1ccc(-c2ccc(CNCc3ccc(-c4cccc(-c5nc6ccccc6[nH]5)c4)cc3)s2)nc1`, the values for the inhibition in assay [1], in assay [2] and in assay [3] were 1.04%, 2.78% and 0.61%, respectively.
The like results for `CC(C)(C)c1cc(C(=O)Nc2ccc(C(=N)N)cc2)c(O)c(C(C)(C)C)c1` were, in that order, -0.84%, 3.05% and 1.59%.
The like results for `Cc1c(C(=O)Nc2cc(Sc3ccc(F)cc3)cc([N+](=O)[O-])c2)sc2ncn(Cc3cccc(F)c3)c(=O)c12` were, in that order, 3.77%, -2.45% and 7.11%.
Regarding `N#CC(c1ccc(F)cc1)c1ccc2c(C(F)(F)F)cc(C(F)(F)F)nc2n1` (stereo unspecified), the inhibition in assay [1] worked out at 3.66%; in assay [2], 4.6%; in assay [3], 1.81%.
As to `N#CCCN1CCN(Cc2cccc(-c3ccc(-c4nc5ccccc5[nH]4)cc3)c2)CC1`, the figures for the inhibition in assay [1], in assay [2] and in assay [3] were 2.32%, 3.22% and 0.84%, respectively.
The like results for `O=C(Nc1cccc(CN2CCN(C(=O)c3cccc(Cl)c3)CC2)c1)c1cccs1` were, in that order, 5.62%, 4.14% and 2.57%.
As for `COc1ccc2nc3cc(Cl)ccc3c(N)c2c1`, the inhibition in assay [1] stood at 15.8%; in assay [2], 10%; in assay [3] it was 3.3%.
The like results for `FC(F)(F)c1ccc2[nH]c(-c3ccc(-c4cccc(CNCc5ccccc5)c4)cc3)nc2c1` were, in that order, 7.1%, 4.87% and 7.33%.
On to `Cc1cccc2nc(-c3ccc(-c4cccc(NC(=O)C(C)CN5CCN(C)CC5)c4)s3)[nH]c12` (stereo unspecified), for which the values for the inhibition in assay [1], in assay [2] and in assay [3] were 11.7%, 10.8% and 10.3%, respectively.
Regarding `CCN(CC)CCN(Cc1ccc(-c2ccc(C(F)(F)F)cc2)cc1)C(=O)c1ccc(-c2ccc(C#N)cc2)cc1`, the inhibition was 2.48% in assay [1], 0.49% in assay [2] and 2.37% in assay [3].
The like results for `Cc1ccc2cc(C3NC(=O)c4ccccc4N3)c(Cl)nc2c1` (stereo unspecified) were, in that order, 18.9%, 16.3% and 14.9%.

These data come from ChEMBL document CHEMBL3433997, “St. Jude Leishmania screening dataset” (2016).
